Experimental data as given in PubChem BioAssay AID457 (Sanford-Burnham Center for Chemical Genomics, 2006).
About 20 (0.2%) of roughly 10,000 compounds were called active. How the calls were made is not given here. Only a sample is shown.

assay: boosters of cytokine-driven VCAM-1 levels – imaging, high-content imaging, pooled HUVEC, TNFa stimulus (AID 457); details: TNFa-induced VCAM-1 immunofluorescence imaging; concentration not given here

augmentation, inactive:
COCCNC(=O)CN1CCN(C(c2ccccc2)c2ccccc2)CC1
Cc1ccc(CN2CCN(C(=O)C3CCC3)CC2)cc1
Cc1cc(NC(=O)CCOc2ccccc2)no1
COc1ccc(N2C(=O)C3CCCN3C2c2ccc(F)cc2)cc1Cl (stereo unspecified)
O=c1c2cnn(-c3ccccc3)c2ncn1/N=C/c1ccncc1
COC(=O)c1[nH]c2ccc(C)cc2c1NC(=O)CN1CCN(C(=O)c2ccccc2)CC1
CC1Cc2cc(/C(O)=C3/C(=O)C(=O)N(CCN4CCOCC4)C3c3cccc(O)c3)ccc2O1 (stereo unspecified)
Clc1ccc(-c2nnc3sc(-c4ccc(Br)o4)nn23)cc1
CCCCN(CCCNC(=O)C1CCN(S(=O)(=O)CC)CC1)c1ccccc1
CS(=O)(=O)N(CC(=O)N1CCN(c2cccc(Cl)c2)CC1)C1CCCCC1
CC1CCN(CCCNC(=O)c2coc3nc4ccccc4nc23)CC1
COc1ccc(-c2nnc(SCC#N)o2)cc1
O=C(CSc1nnnn1-c1ccc2c(c1)OCO2)NCc1cccs1
CCOC(=O)N1CCN(C(=O)c2csc3c2CCCCC3)CC1
Cc1cccc(-n2ncc3c(NCc4ccccn4)ncnc32)c1
CCCN(CCC)C(=O)c1c(C)[nH]c(C(=O)OCC)c1C
CCOC(=O)c1ccc2nc(C)c3c(c2c1)OC(C)C3 (stereo unspecified)
Cc1c(NC(=O)C2CCCNC2=O)c(=O)n(-c2ccccc2)n1C (stereo unspecified)
O=C1CC(c2ccccc2)Cc2nc(N3CCc4ccccc43)ncc21 (stereo unspecified)
CC(=O)N1CCN(c2ccc(S(=O)(=O)N3CCCCC3)cn2)CC1
COc1cc(OC)cc(-c2nc3cc(C)ccc3o2)c1
CC1CN(C(=O)CSc2nnc(-c3ccc(Cl)cc3)n2C)CC(C)O1 (stereo unspecified)
CCCOc1ccccc1NC(=O)c1ccc(N)cc1
C=CCSc1ncccc1C(=O)O
CCN(CCNC(=O)C1CCN(S(=O)(=O)CC)CC1)c1ccccc1
Cc1oc2cc3c(C(=O)OCCN(C)C)c(C)oc3cc2c1C(=O)OCCN(C)C
Cc1nc(CNS(=O)(=O)c2cccc(F)c2)cs1
CCN(CC)c1ccc2c(c1)CCCN2
Cc1onc(-c2ccccc2)c1C(=O)N1CCCSC1=Nc1ccccc1
COCCN1CCN(c2c(C)c(C)nc3cc(-c4cccc(OC)c4)nn23)CC1
C=CCN1C(=O)C2(/C(=C(\O)c3ccc4c(c3)OCCO4)C(=O)C(=O)N2CCCOC)c2ccccc21 (stereo unspecified)
C=CCOc1nc(N2CCCC2)nc(N2CCCC2)n1
O=C(c1cccc2c1C(=O)N(Cc1cccnc1)C2)N1CCN(c2ccccc2)CC1
Cc1nnc2ccc(N3CCC4(CC3)OCCO4)nn12
Cc1nc(CCNS(=O)(=O)c2cccs2)cs1
CC(O)CN1C(=O)C(CC(=O)Nc2ccc(Cl)cc2)SC1=Nc1ccccc1 (stereo unspecified)
CCn1c(SCC(=O)C(C)(C)C)nnc1-c1cnccn1
c1ccc(CCNc2ccc3nncn3n2)cc1
O=C(NCc1nc2ccccc2[nH]1)c1ccc(Cl)c(S(=O)(=O)N2CCCC2)c1
Cc1cccc(Nc2nc(N)nc(CN3CCC(C(N)=O)CC3)n2)c1C
O=C(Nc1cccc(NC(=O)c2ccco2)c1)c1ccc2c(c1)OCO2
COc1ccccc1OCCn1c(=O)sc2ccccc21
O=C(Cc1ccccc1)Nc1ccc(CN2CCOCC2)cc1
Cc1ccc2[nH]c(=O)c3cc(C(=O)NCCN4CCN(C)CC4)sc3c2c1
CCOC(=O)N1CCN(C(=O)CSc2cc(C)nc3c(-c4ccccc4OC)c(C)nn23)CC1
COc1ccc(-c2nc(C#N)c(N3CCN(c4ccccc4)CC3)o2)cc1
CC(C)CNC(=O)c1ccccc1NC(=O)c1ccc(CN2CCOCC2)cc1
CCCN1CCN(CCCNC(=O)C2CCCN(c3nc4ccc(OCC)cc4s3)C2)CC1 (stereo unspecified)
CC(C)N(C(=O)N1CCC(c2nc(-c3ccncc3)no2)CC1)C(C)C
O=C(CN1C(=O)CC(c2ccco2)Sc2ccccc21)Nc1ccccc1F (stereo unspecified)
CC(O)c1c(OCc2ccccc2)ncnc1OCc1ccccc1 (stereo unspecified)
O=C(O)c1cc2c(s1)CCCC2
CCOC(=O)CN1CC23C=CC(O2)C(C(=O)NC2CCCC2)C3C1=O (stereo unspecified)
CCOc1ccc2cc(C#N)c(SCC(=O)N3CCC(C)CC3)nc2c1
CC(=O)Nc1sc2c(c1C#N)CCCCC2
CCCOc1ccc(S(=O)(=O)NCCCN2CCOCC2)c2ccccc12
O=C(Cn1ccc2ccccc2c1=O)Nc1ccc2c(c1)OCO2
CCOCCn1cnc2sc(C(=O)Nc3nc(C)c(C(=O)OCC)s3)c(C)c2c1=O
Nc1nc2ccccc2n1C(=O)CCc1ccccc1
Cc1sc2nc(CN3CCN(S(=O)(=O)c4cccc5nonc45)CC3)[nH]c(=O)c2c1C
O=C(CN1CCC(n2nnc3ccccc32)CC1)Nc1ccc2c(c1)CCC2
O=C(Nc1ncc(Cc2ccccc2)s1)C1CCCO1 (stereo unspecified)
O=C(Cc1c(F)cccc1Cl)Nc1ccncc1
CCCCCCc1ccc(-c2ncc(N)cn2)cc1
CCc1nnc(NC(=O)CSc2nnc(-c3ccoc3C)n2CC(C)C)s1
COc1nc(C)ccc1-c1noc(-c2ccncc2)n1
Cc1noc(/C=C/N(C)C)c1S(=O)(=O)N1CCc2ccccc21
O=C(Nc1ccc2c(c1)OCCO2)c1cnc2n(c1=O)CCS2
Cc1[nH]nc(N=CC2=C(O)CC(C)(C)CC2=O)c1-c1ccccc1
Cc1csc(SCCn2c(N3CCCC3)nc3c2c(=O)[nH]c(=O)n3C)n1
O=C(Nc1ccccc1Cl)c1c(F)c(F)c(F)c(F)c1F
O=C(COc1nnnc2ccccc12)N1CCCc2ccccc21
CC1(C)CC(=O)c2cnc(NCc3ccco3)nc2C1
COC(=O)C1=C(C)OC(N)=C(C#N)C1c1c(C)nn(-c2ccccc2)c1Cl (stereo unspecified)
CCCNC(=O)c1cc(S(=O)(=O)N2CCc3ccccc32)ccc1F
O=C(CSc1ncc(-c2ccc(F)cc2)[nH]1)N1CCCCC1
CC(C)OC(=O)CSc1nnc(-c2ccc(O)cc2)n1Cc1ccccc1
CSC1CCCCC1(O)CSc1nc2c(cc1C#N)CCCC2 (stereo unspecified)
Cc1cc(C)cc(NC(=O)C2CCCN(c3nccc(C)n3)C2)c1 (stereo unspecified)
Cn1c(/C=N/n2cnnc2)nc2ccccc21
Cc1ccccc1NC(=O)C1CCN(c2cnccn2)CC1
O=C(Nc1cccnc1)Nc1ccc(F)c(Cl)c1
C(=C\c1ccccc1)/CN1CCN(Cc2ccc3c(c2)OCCO3)CC1
CCOC(=O)N1CCN(CCC(=O)c2ccc(Cl)cc2)CC1
CCOC(=O)CSc1nc2ccccc2n1CC(=O)N1CCN(c2ccccc2)CC1
COc1ccccc1C(=O)NCC(=O)Nc1ccccc1
CCC(C)(C)NC(=O)CN(C(=O)c1snc(C(N)=O)c1N)c1ccc2c(c1)OCO2
COC(=O)c1ccccc1NC(=O)C1CC(=O)N(c2ccc(F)cc2)C1 (stereo unspecified)
Cc1cc(Cl)c(S(=O)(=O)N2CCN(c3ccc(F)cc3)CC2)cc1OCC(N)=O
Cc1ccc(-n2nnnc2SCC(=O)N2CCN(C(=O)c3ccco3)CC2)c(C)c1
O=S(CC(O)COCc1ccc(Cl)cc1)c1ccccn1 (stereo unspecified)
